PubChem BioAssay (EPA / NIEHS)
“And” between values parts separate entries of the source, which are not always exact repeats. Equal entries are not always repeated. Results filed as inconclusive are left out. Some compounds were tested as several samples or in several runs, with calls that do not always agree. The source made the active and inactive calls. Rule for the calls: active = hit-call score of the fitted dose curve at least 0.9, where 1 is the maximum; inconclusive = response in the unintended direction; inactive = score below 0.9.

Legend:
[1] = molecular target: zebrafish Thyroid Hormone Receptor alpha (TRa), thraa (gene 30670) (UniProt Q98867); experiment: ATG_zfTRa_XSP1: Attagene TRANS-FACTORIAL Multi-Species (XSP1) HepG2 Assay for zebrafish Thyroid Hormone Receptor alpha (TRa) (AID 2283807)
zebrafish Thyroid Hormone Receptor alpha (TRa), thraa (gene 30670), sequence (Q98867 whole entry, looked up, the tested form may be a part): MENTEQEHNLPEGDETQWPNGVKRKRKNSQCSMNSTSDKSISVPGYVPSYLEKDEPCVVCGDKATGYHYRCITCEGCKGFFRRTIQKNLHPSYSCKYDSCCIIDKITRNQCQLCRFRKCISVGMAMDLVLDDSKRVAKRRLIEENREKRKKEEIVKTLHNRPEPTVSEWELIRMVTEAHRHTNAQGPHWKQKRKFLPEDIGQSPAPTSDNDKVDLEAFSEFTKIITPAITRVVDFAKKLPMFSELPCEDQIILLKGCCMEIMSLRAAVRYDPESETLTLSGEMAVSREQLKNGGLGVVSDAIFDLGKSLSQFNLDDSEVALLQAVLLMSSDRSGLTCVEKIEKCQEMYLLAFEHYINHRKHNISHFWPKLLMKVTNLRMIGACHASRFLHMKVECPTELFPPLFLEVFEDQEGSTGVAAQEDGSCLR
Outline: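 HepG2 cells transiently transfected with GAL4-UAS reporter units including a zebrafish TRa–Gal4 chimera, dosed 24 h with 3 nM 6-alpha-fluorotestosterone present. Reporter mRNA quantified by RT-PCR and capillary electrophoresis; gain versus DMSO.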

[2] = molecular target: human Thyroid hormone Receptor beta (TRb), THRB (gene 7068) (UniProt P10828); experiment: ATG_hTRb_XSP1: Attagene TRANS-FACTORIAL Multi-Species (XSP1) HepG2 Assay for human Thyroid hormone Receptor beta (TRb) (AID 2283808)
human Thyroid hormone Receptor beta (TRb), THRB (gene 7068), sequence (P10828 whole entry, looked up, the tested form may be a part): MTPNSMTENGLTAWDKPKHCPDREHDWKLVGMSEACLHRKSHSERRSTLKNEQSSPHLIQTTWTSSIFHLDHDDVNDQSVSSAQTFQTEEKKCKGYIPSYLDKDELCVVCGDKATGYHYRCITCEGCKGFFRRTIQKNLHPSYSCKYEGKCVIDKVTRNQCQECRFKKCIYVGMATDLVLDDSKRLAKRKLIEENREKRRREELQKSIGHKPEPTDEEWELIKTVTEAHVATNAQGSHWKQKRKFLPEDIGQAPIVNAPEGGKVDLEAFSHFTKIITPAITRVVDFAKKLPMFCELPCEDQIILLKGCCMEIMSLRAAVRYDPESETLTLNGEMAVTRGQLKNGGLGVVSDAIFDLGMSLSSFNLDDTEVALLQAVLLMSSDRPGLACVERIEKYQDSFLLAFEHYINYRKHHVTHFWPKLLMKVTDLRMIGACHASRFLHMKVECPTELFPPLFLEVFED
Outline: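 HepG2 cells transiently transfected with reporter units driving GAL4-UAS reporters for chimeric NR-Gal4 proteins; 24 h chemical exposure with 3 nM 6-alpha-fluorotestosterone present. Reporter mRNA quantified by RT-PCR and capillary electrophoresis, gain of signal versus DMSO.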

[3] = molecular target: zebrafish Thyroid Hormone Receptor beta (TRb), thrb (gene 30607) (UniProt Q9PVE4); experiment: ATG_zfTRb_XSP1: Attagene TRANS-FACTORIAL Multi-Species (XSP1) HepG2 Assay for zebrafish Thyroid Hormone Receptor beta (TRb) (AID 2283809)
zebrafish Thyroid Hormone Receptor beta (TRb), thrb (gene 30607), sequence (Q9PVE4 whole entry, looked up, the tested form may be a part): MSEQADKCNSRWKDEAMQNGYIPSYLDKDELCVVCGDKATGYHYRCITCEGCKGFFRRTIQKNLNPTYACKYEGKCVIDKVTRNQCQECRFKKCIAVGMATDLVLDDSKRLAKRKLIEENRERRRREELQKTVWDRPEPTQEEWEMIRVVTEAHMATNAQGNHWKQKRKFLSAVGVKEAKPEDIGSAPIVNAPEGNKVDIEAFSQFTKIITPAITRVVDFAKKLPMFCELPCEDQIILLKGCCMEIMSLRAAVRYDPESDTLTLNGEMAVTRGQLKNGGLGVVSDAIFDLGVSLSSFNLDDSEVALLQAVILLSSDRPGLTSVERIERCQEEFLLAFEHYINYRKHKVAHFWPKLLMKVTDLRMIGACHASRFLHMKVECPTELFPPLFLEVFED
Outline: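 HepG2 cells transiently transfected with multiplexed GAL4-UAS reporter units expressing chimeric zebrafish TRb–Gal4. Dosed 24 h with 3 nM 6-alpha-fluorotestosterone present; reporter mRNA measured by RT-PCR, HpaI digestion and capillary electrophoresis; gain of signal versus DMSO.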

[4] = tested on: frog Estrogen Receptor (ER), gene 398734; experiment: ATG_frER1_XSP2: Attagene TRANS-FACTORIAL Multi-Species (XSP2) HepG2 Assay for frog Estrogen Receptor (ER) (AID 2283821);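 note: hits raise reporter mRNA above DMSO baseline so potency means agonist or activator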
Outline: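 HepG2, transient MRTU transfection, chimeric NR-GAL4/UAS reporters; 24 h compound exposure, 24-well. Readout: reporter mRNA via RT-PCR + capillary electrophoresis, fluorescence. Positive fit vs DMSO baseline.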

[5] = molecular target: Estrogen receptor beta (Homo sapiens) (UniProt Q92731); experiment: ATG_hERb_XSP2: Attagene TRANS-FACTORIAL Multi-Species (XSP2) HepG2 Assay for human Estrogen Receptor (ERb) (AID 2283813);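 note: actives raise reporter mRNA above DMSO so AC50 reflects agonist induction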
Estrogen receptor beta (Homo sapiens), sequence (Q92731 whole entry, looked up, the tested form may be a part): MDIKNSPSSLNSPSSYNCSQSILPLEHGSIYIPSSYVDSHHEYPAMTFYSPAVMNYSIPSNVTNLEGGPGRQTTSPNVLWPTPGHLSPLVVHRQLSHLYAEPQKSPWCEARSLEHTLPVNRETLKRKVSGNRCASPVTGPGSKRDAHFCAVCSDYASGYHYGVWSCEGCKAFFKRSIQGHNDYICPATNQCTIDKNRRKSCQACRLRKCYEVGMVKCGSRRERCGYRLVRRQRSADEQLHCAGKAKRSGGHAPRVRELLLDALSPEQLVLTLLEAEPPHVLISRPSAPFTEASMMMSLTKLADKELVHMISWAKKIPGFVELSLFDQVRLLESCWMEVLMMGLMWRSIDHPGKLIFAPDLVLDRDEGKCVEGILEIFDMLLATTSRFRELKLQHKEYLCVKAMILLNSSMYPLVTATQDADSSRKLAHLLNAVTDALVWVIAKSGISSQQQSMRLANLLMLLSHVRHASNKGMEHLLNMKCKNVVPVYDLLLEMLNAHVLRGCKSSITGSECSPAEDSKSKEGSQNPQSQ
Outline: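 HepG2 cells transiently transfected with GAL4-UAS reporter units and chimeric human ERb-Gal4, 24 h exposure. Reporter mRNA quantified by RT-PCR with FAM labelling, HpaI digestion and capillary electrophoresis; gain of signal versus DMSO.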

[6] = molecular target: GAL4 Transcription Factor (Internal Marker), GAL4 (gene 855828) (UniProt P04386); experiment: ATG_GAL4_XSP2: Attagene TRANS-FACTORIAL Multi-Species (XSP2) HepG2 Assay for GAL4 Transcription Factor (Internal Marker) (AID 2283814);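 note: GAL4 reporter mRNA background control in MRTU transfected cells not a receptor target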
GAL4 Transcription Factor (Internal Marker), GAL4 (gene 855828), sequence (P04386 whole entry, looked up, the tested form may be a part): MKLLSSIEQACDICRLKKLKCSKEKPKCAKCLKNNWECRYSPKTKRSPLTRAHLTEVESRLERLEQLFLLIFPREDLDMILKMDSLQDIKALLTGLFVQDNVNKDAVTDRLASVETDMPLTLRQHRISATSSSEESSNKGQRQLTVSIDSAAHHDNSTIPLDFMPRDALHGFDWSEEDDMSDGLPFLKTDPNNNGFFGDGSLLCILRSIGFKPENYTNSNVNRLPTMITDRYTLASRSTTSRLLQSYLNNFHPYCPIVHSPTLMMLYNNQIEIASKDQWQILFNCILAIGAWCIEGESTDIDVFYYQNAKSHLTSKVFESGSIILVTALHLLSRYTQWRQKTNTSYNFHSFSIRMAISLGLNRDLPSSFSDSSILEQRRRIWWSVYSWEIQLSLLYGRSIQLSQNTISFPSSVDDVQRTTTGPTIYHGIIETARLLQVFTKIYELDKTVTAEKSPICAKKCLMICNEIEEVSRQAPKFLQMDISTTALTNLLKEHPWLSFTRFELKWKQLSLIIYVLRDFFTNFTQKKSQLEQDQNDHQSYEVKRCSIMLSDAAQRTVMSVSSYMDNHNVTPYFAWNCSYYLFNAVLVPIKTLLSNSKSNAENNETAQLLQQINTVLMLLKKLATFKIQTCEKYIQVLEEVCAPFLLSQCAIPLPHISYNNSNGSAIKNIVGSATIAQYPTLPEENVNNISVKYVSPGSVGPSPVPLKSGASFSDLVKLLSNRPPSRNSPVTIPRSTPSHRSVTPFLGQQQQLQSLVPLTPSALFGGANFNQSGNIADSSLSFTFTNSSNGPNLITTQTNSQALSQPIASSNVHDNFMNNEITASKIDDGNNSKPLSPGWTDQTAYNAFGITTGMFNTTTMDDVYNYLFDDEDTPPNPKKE
Outline: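 HepG2 cells transiently transfected with GAL4-UAS reporter units, stimulated with 3 nM 6-alpha-fluorotestosterone plus 1.5 nM norgestrel, dosed 24 h. Reporter mRNA by RT-PCR/capillary electrophoresis; gain-of-signal fit versus DMSO, background control.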

[7] = tested on: zebrafish Estrogen Receptor (ER2a), gene 317734; experiment: ATG_zfER2a_XSP2: Attagene TRANS-FACTORIAL Multi-Species (XSP2) HepG2 Assay for zebrafish Estrogen Receptor (ER2a) (AID 2283818);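 note: hits raise reporter mRNA so AC50 reflects activation of zebrafish ER2a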
Outline: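 HepG2 cells transiently transfected with GAL4-UAS reporter units and chimeric zebrafish ER2a-Gal4, exposed 24 h; medium contains 3 nM 6-alpha-fluorotestosterone and 1.5 nM norgestrel. Reporter mRNA quantified by RT-PCR, HpaI digestion, capillary electrophoresis; gain versus DMSO.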

[8] = ATG_XTT_Cytotoxicity_XSP1: Cytotoxicity Assessment in the Attagene TRANS-FACTORIAL Multi-Species (XSP1) HepG2 Assay (AID 2283810)
Outline: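 XTT viability readout taken at 24 hours post-dosing in HepG2 liver cells co-treated with 3 nM 6-alpha-fluorotestosterone. Signal loss relative to DMSO controls reflects cytotoxicity.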

[9] = tested on: turtle Androgen Receptor (AR), gene 101947425; experiment: ATG_trAR_XSP2: Attagene TRANS-FACTORIAL Multi-Species (XSP2) HepG2 Assay for turtle Androgen Receptor (AR) (AID 2283815);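 for AC50: reporter mRNA from a Gal4 chimera of turtle AR measured by RT-PCR; potency for gain of reporter signal meaning activation above DMSO baseline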
Outline: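 HepG2 cells transiently transfected with GAL4-UAS reporter units for chimeric NR-Gal4 receptors; 24 h dosing in presence of 3 nM 6-alpha-fluorotestosterone and 1.5 nM norgestrel. Reporter mRNA by RT-PCR and capillary electrophoresis, gain of signal versus DMSO.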

[10] = tested on: chicken Androgen Receptor (AR), gene 422165; experiment: ATG_chAR_XSP2: Attagene TRANS-FACTORIAL Multi-Species (XSP2) HepG2 Assay for chicken Androgen Receptor (AR) (AID 2283819);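 note: hits raise reporter mRNA above DMSO so potency is for activation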
Outline: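 HepG2 cells transiently transfected with chicken AR–GAL4 chimeric reporter constructs, stimulated with 3 nM 6-alpha-fluorotestosterone plus 1.5 nM norgestrel, dosed 24 h. Reporter mRNA quantified by RT-PCR and capillary electrophoresis; gain of signal fitted versus DMSO.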

Measured: AC50

O=C1C2(Cl)C3(Cl)C4(Cl)C(Cl)(Cl)C5(Cl)C3(Cl)C1(Cl)C5(Cl)C24Cl (stereo not given)
inactive: [1] | [2] | [3] | [4]

Oc1c(I)cc(I)cc1I
inactive: [5] | [4]

C[C@]12CC[C@H](O)CC1=CC[C@@H]1[C@@H]2CC[C@]2(C)C(=O)CC[C@@H]12
inactive: [6]
active: [5] 1.14 µM and 962 nM | [7] 2.39 µM and 1.46 µM | [4] 3.14 µM and 1.55 µM

CC(C)(C)CC(C)(C)c1ccc(O)cc1
inactive: [1] | [3] | [8] | [5] | [7]
active: [4] 3.4 µM

Clc1ccc(C2(Cn3cncn3)CC(Br)CO2)c(Cl)c1 (stereo not given)
active: [7] 37.4 µM | [4] 9.65 µM and 5.35 µM
inactive: [5] | [6] | [7]

CC(C)C1CCC(Cc2ccc(Cl)cc2)C1(O)Cn1cncn1 (stereo not given)
inactive: [5] | [6] | [7] | [4]

C[C@]12CCC(=O)C[C@@H]1CC[C@@H]1[C@@H]2CC[C@]2(C)[C@@H](O)CC[C@@H]12
active: [9] 0.0339 µM | [10] 0.198 µM
inactive: [1] | [2] | [8] | [5] | [7] | [4]

CC12CC1(C)C(=O)N(c1cc(Cl)cc(Cl)c1)C2=O (stereo not given)
inactive: [1] | [3] | [8] | [5] | [6] | [7] | [4]

CC1(C)CCC(Cc2ccc(Cl)cc2)C1(O)Cn1cncn1 (stereo not given)
inactive: [1] | [2] | [3] | [8] | [6] | [7] | [4]

O=S(=O)(c1ccc(Cl)cc1)c1ccc(Cl)cc1
active: [5] 8.12 µM | [4] 26.4 µM
inactive: [5] | [7] | [4]

C[C@H]1CCCC(=O)CCC/C=C/c2cc(O)cc(O)c2C(=O)O1
active: [5] 0.00299 µM | [7] 24.6 nM and 6.41 nM | [4] 7.04 nM and 6.82 nM
inactive: [5] | [10]

COP(=O)(OC)O/C(=C\Cl)c1cc(Cl)c(Cl)cc1Cl
inactive: [1] | [3] | [6] | [7] | [4]

Oc1ccc(-c2ccccc2)cc1
active: [5] 1.16 µM and 1.68 µM | [7] 2.6 µM and 1.43 µM | [4] 2.17 µM and 811 nM

CC(C)(C)c1cc(O)ccc1O
inactive: [1] | [3] | [9] | [10]
active: [7] 43.8 µM | [4] 15.6 µM

CC(=O)C=C(C)C
active: [7] 46.7 µM
inactive: [7] | [10] | [4]
